In all, about 16,000 sequences were measured (“rpm ratio (pull-down/input)”: median about 0.94, highest 2% from about 1.7 on). Shown is part of a subset that was picked to be rich in the highest values.

From paper PMC12820563, “FoxP3 forms a head-to-head dimer in vivo and stabilizes its multimerization on adjacent microsatellites” come the findings set out here.

This assay concerns the target T1, MBP-FoxP1dN (Mus musculus, UniProt P58462 326-579).
T1 sequence: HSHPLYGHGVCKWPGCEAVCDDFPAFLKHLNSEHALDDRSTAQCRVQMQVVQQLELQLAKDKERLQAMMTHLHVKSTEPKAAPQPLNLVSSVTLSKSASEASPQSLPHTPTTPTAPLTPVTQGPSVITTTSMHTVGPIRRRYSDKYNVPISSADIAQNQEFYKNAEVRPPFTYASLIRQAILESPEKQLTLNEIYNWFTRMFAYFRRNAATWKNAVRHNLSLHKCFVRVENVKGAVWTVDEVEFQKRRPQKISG
Nature of the assay: PD-seq (MBP pull-down with sequencing); 20 mM Tris-HCl pH 7.5, 100 mM NaCl, 1.5 mM MgCl2, 0.4 uM protein, 0.1 uM dsDNA library, 30 min, room temperature, amylose pull-down; high values mean tight binding. Conditions: protein: recombinant; tags: His6-MBP; chain copies: 2; dsDNA, one strand shown. In short, it runs like this: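 The N-terminus-lacking fragment of mouse FoxP3 or FoxP1 carried a His6-MBP tag and was expressed in E. coli. At 0.4 µM it was incubated with 0.1 µM Klenow-filled degenerate double-stranded DNA library for 30 min at room temperature in Tris pH 7.5 buffer with NaCl and MgCl2, and complexes were caught on amylose resin, washed three times, released with proteinase K, PCR-barcoded and Illumina-sequenced. Binding is reads-per-million enrichment of pull-down over input with replicates pooled.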
For the sequence “GATGATTGTTCTCCCAGCTGATGAATTCTTCTGATCGAGTAAACAAATTTTCCTAATCTTTCTGTTCAAGCGCCATCTAC”, the binding signal was 0.96 RPM ratio (pull-down/input). Consider “GATGATTGTTCTCCCAGCTGATGAATTTTTAATATCGAGTAAACAAATTTTCCTAATCTTTCTGTTCAAGCGCCATCTAC”, for which the binding signal is 1.24 RPM ratio (pull-down/input). “GATGATTGTTCTCCCAGCTGATGAATTTCTGTCATCGAGTAAACAAATTTTCCTAATCTTTCTGTTCAAGCGCCATCTAC”: the binding signal was 1.15 RPM ratio (pull-down/input). In the case of “GATGATTGTTCTCCCAGCTGATGAATTGTGTACTTCGAGTAAACAAATTTTCCTAATCTTTCTGTTCAAGCGCCATCTAC”, the binding signal is 1.84 RPM ratio (pull-down/input). Under “GATGATTGTTCTCCCAGCTGATGAATTATTGAGCTCGAGTAAACAAATTTTCCTAATCTTTCTGTTCAAGCGCCATCTAC” stands 0.941 RPM ratio (pull-down/input); under “GATGATTGTTCTCCCAGCTGATGAATTAGATCGGTCGAGTAAACAAATTTTCCTAATCTTTCTGTTCAAGCGCCATCTAC”, 0.789 RPM ratio (pull-down/input); under “GATGATTGTTCTCCCAGCTGATGAATTCGAGTTTTCGAGTAAACAAATTTTCCTAATCTTTCTGTTCAAGCGCCATCTAC”, 1.08 RPM ratio (pull-down/input). As for “GATGATTGTTCTCCCAGCTGATGAATTCCTGATGTCGAGTAAACAAATTTTCCTAATCTTTCTGTTCAAGCGCCATCTAC”, the figure is 1.08 RPM ratio (pull-down/input); as for “GATGATTGTTCTCCCAGCTGATGAATTCCTATTATCGAGTAAACAAATTTTCCTAATCTTTCTGTTCAAGCGCCATCTAC”, 1.33 RPM ratio (pull-down/input). Under “GATGATTGTTCTCCCAGCTGATGAATTCCGTGTTTCGAGTAAACAAATTTTCCTAATCTTTCTGTTCAAGCGCCATCTAC” stands 0.891 RPM ratio (pull-down/input); under “GATGATTGTTCTCCCAGCTGATGAATTTCTTTATTCGAGTAAACAAATTTTCCTAATCTTTCTGTTCAAGCGCCATCTAC”, 0.979 RPM ratio (pull-down/input). As for “GATGATTGTTCTCCCAGCTGATGAATTGCATTTTTCGAGTAAACAAATTTTCCTAATCTTTCTGTTCAAGCGCCATCTAC”, the binding signal is 1.69 RPM ratio (pull-down/input). On to “GATGATTGTTCTCCCAGCTGATGAATTCGCTTGCTCGAGTAAACAAATTTTCCTAATCTTTCTGTTCAAGCGCCATCTAC”, for which the binding signal is 0.817 RPM ratio (pull-down/input). In the case of “GATGATTGTTCTCCCAGCTGATGAATTCAGCACATCGAGTAAACAAATTTTCCTAATCTTTCTGTTCAAGCGCCATCTAC”, the binding signal is 0.96 RPM ratio (pull-down/input). “GATGATTGTTCTCCCAGCTGATGAATTATATTGTTCGAGTAAACAAATTTTCCTAATCTTTCTGTTCAAGCGCCATCTAC”: the binding signal was 2.08 RPM ratio (pull-down/input).

For “GATGATTGTTCTCCCAGCTGATGAATTGCCGTGCTCGAGTAAACAAATTTTCCTAATCTTTCTGTTCAAGCGCCATCTAC”, the binding signal was 0.904 RPM ratio (pull-down/input).

Take “GATGATTGTTCTCCCAGCTGATGAATTATGATGGTCGAGTAAACAAATTTTCCTAATCTTTCTGTTCAAGCGCCATCTAC”: the binding signal was 1.1 RPM ratio (pull-down/input). For “GATGATTGTTCTCCCAGCTGATGAATTTGTACCATCGAGTAAACAAATTTTCCTAATCTTTCTGTTCAAGCGCCATCTAC”, the binding signal is 1.17 RPM ratio (pull-down/input).

Consider “GATGATTGTTCTCCCAGCTGATGAATTTGGTGTTTCGAGTAAACAAATTTTCCTAATCTTTCTGTTCAAGCGCCATCTAC”, for which the binding signal was 1.12 RPM ratio (pull-down/input). Under “GATGATTGTTCTCCCAGCTGATGAATTTCAAATATCGAGTAAACAAATTTTCCTAATCTTTCTGTTCAAGCGCCATCTAC” stands 0.914 RPM ratio (pull-down/input). For “GATGATTGTTCTCCCAGCTGATGAATTATTACTATCGAGTAAACAAATTTTCCTAATCTTTCTGTTCAAGCGCCATCTAC”, the binding signal is 1.21 RPM ratio (pull-down/input).

Take “GATGATTGTTCTCCCAGCTGATGAATTTCGTTATTCGAGTAAACAAATTTTCCTAATCTTTCTGTTCAAGCGCCATCTAC”: the binding signal was 1.01 RPM ratio (pull-down/input). Under “GATGATTGTTCTCCCAGCTGATGAATTACAAACATCGAGTAAACAAATTTTCCTAATCTTTCTGTTCAAGCGCCATCTAC” stands 2.67 RPM ratio (pull-down/input); under “GATGATTGTTCTCCCAGCTGATGAATTGACTACATCGAGTAAACAAATTTTCCTAATCTTTCTGTTCAAGCGCCATCTAC”, 1.22 RPM ratio (pull-down/input). As for “GATGATTGTTCTCCCAGCTGATGAATTTTAAATTTCGAGTAAACAAATTTTCCTAATCTTTCTGTTCAAGCGCCATCTAC”, the figure is 0.924 RPM ratio (pull-down/input); as for “GATGATTGTTCTCCCAGCTGATGAATTGTTGCATTCGAGTAAACAAATTTTCCTAATCTTTCTGTTCAAGCGCCATCTAC”, 1.87 RPM ratio (pull-down/input); as for “GATGATTGTTCTCCCAGCTGATGAATTGATGTTATCGAGTAAACAAATTTTCCTAATCTTTCTGTTCAAGCGCCATCTAC”, 2.17 RPM ratio (pull-down/input). “GATGATTGTTCTCCCAGCTGATGAATTGTTTTTTTCGAGTAAACAAATTTTCCTAATCTTTCTGTTCAAGCGCCATCTAC”: the binding signal is 2.25 RPM ratio (pull-down/input). Under “GATGATTGTTCTCCCAGCTGATGAATTTGCTGGGTCGAGTAAACAAATTTTCCTAATCTTTCTGTTCAAGCGCCATCTAC” stands 0.859 RPM ratio (pull-down/input). Under “GATGATTGTTCTCCCAGCTGATGAATTATGTTTGTCGAGTAAACAAATTTTCCTAATCTTTCTGTTCAAGCGCCATCTAC” stands 2.67 RPM ratio (pull-down/input); under “GATGATTGTTCTCCCAGCTGATGAATTTACAATATCGAGTAAACAAATTTTCCTAATCTTTCTGTTCAAGCGCCATCTAC”, 1.63 RPM ratio (pull-down/input); under “GATGATTGTTCTCCCAGCTGATGAATTAGAAGCTTCGAGTAAACAAATTTTCCTAATCTTTCTGTTCAAGCGCCATCTAC”, 0.996 RPM ratio (pull-down/input).
